Measured values reported in PubChem BioAssay (NCI).
Compounds without any hit were thinned out: in the full panel of roughly 83,000, 20% have a hit.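 Cell lines were cultured in 96-well plates, exposed to a single compound concentration, and assessed for percent growth 48 hours later.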 Calls of active or inactive are those of the source. The calls were made as follows: active = growth percent below 10; inactive = the rest.

What was measured:
Test in all cases: NCI-60 one-dose screen, 48 h (100 = growth as untreated, 0 = no growth, -100 = all killed)
Conditions in all cases: 10 µM unless noted
[1] = system: NCI-H23 lung
[2] = system: NCI-H226 lung
[3] = system: NCI-H322M lung
[4] = system: HOP-62 NSCLC
[5] = system: NCI-H460 lung
[6] = system: HOP-92 NSCLC
[7] = system: NCI-H522 lung
[8] = system: A549/ATCC NSCLC
[9] = system: 786-0 renal
[10] = system: COLO 205 colon
[11] = system: DU-145 prostate
[12] = system: K-562 leukemia
[13] = system: MALME-3M melanoma
[14] = system: MDA-MB-231 breast
[15] = system: RXF 393 renal
[16] = system: SF-268 CNS
[17] = system: SF-295 CNS
[18] = system: SF-539 CNS
[19] = system: M14 melanoma

Row | SMILES | growth [1] | growth [2] | growth [3] | growth [4] | growth [5] | growth [6] | growth [7] | growth [8] | growth [9] | growth [10] | growth [11] | growth [12] | growth [13] | growth [14] | growth [15] | growth [16] | growth [17] | growth [18] | growth [19]
1 | C=C1C(=O)O[C@H]2[C@H]1CC/C(Cn1cc(-c3ccccc3C(F)(F)F)nn1)=C\CC[C@@]1(C)O[C@@H]21 | 7.85% (active) | -45.6% (active) | 81.6% (inactive) | 37.3% (inactive) | 49.1% (inactive) | -70.4% (active) | -82.5% (active) | 42.9% (inactive) | -81.2% (active) | -78.8% (active) | -95.4% (active) | -13% (active) | -59.3% (active) | -33.4% (active) | -72.3% (active) | -4.71% (active) | 58.8% (inactive) | -74.9% (active) | -79.1% (active)
2 | O=C(O)C(=Cc1c2ccccc2cc2ccccc12)C(=O)O | 91.3% (inactive) | 109% (inactive) | 100% (inactive) | 105% (inactive) | 112% (inactive) | 105% (inactive) | 89.7% (inactive) | 92.1% (inactive) | 106% (inactive) | 113% (inactive) | 118% (inactive) | 100% (inactive) | 97.9% (inactive) | 103% (inactive) | 115% (inactive) | 108% (inactive) | 100% (inactive) | 97.3% (inactive) | 100% (inactive)
3 | CCCCCCCN(CCCCCCC)C(=N)c1ccc(OC)c2ccccc12 | -70.2% (active) | -73.1% (active) | -89% (active) | -85.9% (active) | -92% (active) | -86.6% (active) | -75.2% (active) | -83.7% (active) | -90.7% (active) | -73% (active) | -96.4% (active) | -47.9% (active) | -72% (active) | -77.2% (active) | -94.5% (active) | -91% (active) | -89.9% (active) | -88% (active) | -85.9% (active)
4 | CCOc1ccc(/C=C/C=N/NC(N)=S)cc1 | 78.7% (inactive) | 119% (inactive) | 91.7% (inactive) | 106% (inactive) | 96% (inactive) | 89.3% (inactive) | 37.3% (inactive) | 86.1% (inactive) | 56% (inactive) | 84.5% (inactive) | 92.9% (inactive) | 56% (inactive) | 82% (inactive) | 66.6% (inactive) | -0.439% (active) | 92.1% (inactive) | 96.7% (inactive) | 74.3% (inactive) | 95.7% (inactive)
5 | O=C(Cc1c(F)cccc1Cl)Nc1ccc(S(=O)(=O)Nc2ncccn2)cc1 | 97.6% (inactive) | 99.4% (inactive) | 116% (inactive) | 96.2% (inactive) | 114% (inactive) | 91.1% (inactive) | 104% (inactive) | 110% (inactive) | 103% (inactive) | 105% (inactive) | 104% (inactive) | 89.7% (inactive) | 124% (inactive) | 109% (inactive) | 38.1% (inactive) | 116% (inactive) | 92.5% (inactive) | 96.5% (inactive) | 110% (inactive)
6 | Cc1ccc2c(c1)C(C)Cc1c(N(C)C)ncnc1N2C (centres undefined) | 50.5% (inactive) | 81.8% (inactive) | 81.2% (inactive) | 36.4% (inactive) | 15.5% (inactive) | 52.4% (inactive) | 4.76% (active) | 49.3% (inactive) | 34.8% (inactive) | 32.4% (inactive) | 68.7% (inactive) | 12.8% (inactive) | 53.2% (inactive) | 56.3% (inactive) | 40.1% (inactive) | 47.3% (inactive) | 6.52% (active) | 28.3% (inactive) | 24.7% (inactive)
7 | COc1cc(/C=C/C(=O)c2ccccc2O)ccc1OCCCOc1cc2c(cc1OC)C(=O)N1CCC[C@H]1C=N2 | 3.19% (active) | -3.94% (active) | -10.6% (active) | 9.86% (active) | -18.1% (active) | -27.4% (active) | -9.43% (active) | 6.93% (active) | -44.8% (active) | -3.82% (active) | 2.53% (active) | 76.3% (inactive) | -73.1% (active) | -20.6% (active) | -44.6% (active) | 0.95% (active) | -11% (active) | -1.54% (active) | -7.64% (active)
8 | O=S(=O)(NCCNc1cc(-c2cn(-c3ccccc3)nc2-c2ccccc2)ccn1)c1ccc(F)cc1 | 81.6% (inactive) | 77.7% (inactive) | 96.2% (inactive) | 98.8% (inactive) | 91.7% (inactive) | 40.7% (inactive) | 82.9% (inactive) | 77.6% (inactive) | 81.5% (inactive) | 98.8% (inactive) | 88.3% (inactive) | 54.3% (inactive) | 101% (inactive) | 80.1% (inactive) | 75.1% (inactive) | 83.2% (inactive) | 87.6% (inactive) | 103% (inactive) | 87% (inactive)
9 | NC(=O)c1cccc(N2Cc3ccccc3OC3=C2C(=O)c2c(O)ccc(O)c2C3=O)c1 | 6.02% (active) | 0.769% (active) | 25.5% (inactive) | -42% (active) | -27.5% (active) | -91.8% (active) | -73.4% (active) | 24.7% (inactive) | -80.5% (active) | -82.8% (active) | -96.4% (active) | -19.8% (active) | -82% (active) | -81.9% (active) | -73.1% (active) | -11.4% (active) | 45.4% (inactive) | -49.3% (active) | -81% (active)
10 | COc1ccc(C2NC3=C(CCCC3)C(C#N)(C#N)C2(C#N)C#N)cc1 (centres undefined) | 91.4% (inactive) | 97% (inactive) | 109% (inactive) | 94.6% (inactive) | 97.6% (inactive) | 103% (inactive) | 23.8% (inactive) | 106% (inactive) | 88.1% (inactive) | 11.8% (inactive) | 94.2% (inactive) | 12.5% (inactive) | 71.6% (inactive) | 70.1% (inactive) | 93.8% (inactive) | 97.8% (inactive) | 99.7% (inactive) | 101% (inactive) | 90.7% (inactive)
11 | CC(CCc1ccccc1)NC(=O)c1n[nH]c(=O)c2ccccc12 (centres undefined) | 116% (inactive) | 103% (inactive) | 89.7% (inactive) | 92.1% (inactive) | 110% (inactive) | 61.2% (inactive) | 82.4% (inactive) | 95.8% (inactive) | 107% (inactive) | 115% (inactive) | 110% (inactive) | 77.3% (inactive) | 116% (inactive) | 101% (inactive) | 144% (inactive) | 112% (inactive) | 107% (inactive) | 98.6% (inactive) | 104% (inactive)
12 | O=C(Nc1ccc(F)c(Cl)c1)c1n[nH]c(=O)c2ccccc12 | 106% (inactive) | 97.2% (inactive) | 113% (inactive) | 102% (inactive) | 107% (inactive) | 96.9% (inactive) | 99.6% (inactive) | 91.8% (inactive) | 115% (inactive) | 105% (inactive) | 131% (inactive) | 99.8% (inactive) | 125% (inactive) | 98.3% (inactive) | -29.4% (active) | 99.4% (inactive) | 84.8% (inactive) | 124% (inactive) | 115% (inactive)
13 | C=C1C(=O)O[C@H]2[C@H]1CC/C(Cn1cc(-c3ccc(N)cc3)nn1)=C\CC[C@@]1(C)O[C@@H]21 | 22.3% (inactive) | -14.3% (active) | 78.9% (inactive) | 51.4% (inactive) | 74% (inactive) | -44.3% (active) | -73.2% (active) | 48.6% (inactive) | -61.3% (active) | -63.5% (active) | 4.28% (active) | 6.36% (active) | -23.1% (active) | 4.85% (active) | -67.1% (active) | 16.6% (inactive) | 67.6% (inactive) | -18.7% (active) | -18.2% (active)
14 | NC(=O)c1ccc2c(c1)OCO2 | 89.2% (inactive) | 98.5% (inactive) | 107% (inactive) | 112% (inactive) | 109% (inactive) | 90.2% (inactive) | 91.9% (inactive) | 105% (inactive) | 105% (inactive) | 113% (inactive) | 108% (inactive) | 115% (inactive) | 98.3% (inactive) | 100% (inactive) | 94.5% (inactive) | 97.2% (inactive) | 96.5% (inactive) | 104% (inactive) | 101% (inactive)
15 | O=C(CSc1nc(-c2ccc(Cl)cc2)cn1-c1ccc(Cl)cc1)c1ccc(Br)cc1 | 77.1% (inactive) | 68.4% (inactive) | 94.2% (inactive) | 48.3% (inactive) | 50.8% (inactive) | 43.9% (inactive) | 58.8% (inactive) | 59.2% (inactive) | 34.7% (inactive) | 81.7% (inactive) | 90.9% (inactive) | 86.4% (inactive) | 94% (inactive) | 60.1% (inactive) | 67.9% (inactive) | 78.1% (inactive) | 52.1% (inactive) | 84.7% (inactive) | 89.1% (inactive)
16 | COc1cc(Br)c(OC)cc1Br | 78% (inactive) | 98.3% (inactive) | 89.7% (inactive) | 93.5% (inactive) | 99.3% (inactive) | 96.9% (inactive) | 90.4% (inactive) | 95.6% (inactive) | 105% (inactive) | 109% (inactive) | 106% (inactive) | 104% (inactive) | 75.4% (inactive) | 85.6% (inactive) | 116% (inactive) | 98.6% (inactive) | 94.7% (inactive) | 93.6% (inactive) | 91.5% (inactive)
